Where “and” joins values, the source holds several entries; their conditions need not be identical. Equal entries are not always repeated. About 27,000 (9.3%) of roughly 290,000 compounds were called active. No stated cut-off is given here; in the data, active means inhibition mostly above about 28% (no sharp cut-off); inactive means mostly below about 43%. The entries come from a sample that favours actives as a whole.

This test is described as follows: A qHTS for Small Molecule Inhibitors of Shiga Toxin. Further: 0% is about no effect. Particulars: Vero cells, Shiga toxin protein synthesis inhibition reporter; at 38.7 µM, stronger effect = higher value. For orientation: Quantitative high-throughput screening tests each substance at several concentrations.
By inhibition is commonly meant the drop in the measured response relative to a control, in per cent. In the case of `CC(C)NC(=O)c1ccc(Cl)cc1Cl`, the inhibition is 8.65% (inactive).
Under `COc1ccc(-c2nn(-c3ccccc3)cc2C(=O)Nc2nccs2)cc1OC` stands 12.9% (inactive); under `COc1ccc(CN2CC(C(=O)NCCc3ccc(Cl)cc3)CC2=O)cc1` (stereo not given), -11.7% (inactive).
Regarding `Cc1ccc(S(=O)(=O)NCC(=O)N(CC(=O)NCC2CCCO2)c2cccc(F)c2)cc1` (stereo not given), the inhibition is -9.17% (inactive).
As to `Cn1cnnc1SCC(=O)NNC(=O)COc1ccc(Br)cc1`, the inhibition is 1.38% (inactive).
Under `O=C(COC(=O)CCc1c[nH]c(=O)[nH]1)Nc1ccccc1Cl` stands -3.38% (inactive); under `O=C(Nc1cccc(F)c1)NC1CCCCCCC1`, 159% (active); under `C/C(N)=C(/C#N)C(=O)COC(=O)C1=NN(c2ccccc2)C(=O)CC1`, -13.8% (inactive).
As to `Cc1cc(-c2nnc(CCC(=O)NC(c3ccccc3)c3ccccc3)o2)no1`, the inhibition is 35.4% (active).
For the compound `FC(F)(F)c1nnc2sc(-c3ccco3)nn12`, the inhibition was 7.08% (inactive).
Take `Cc1cc(NS(=O)(=O)c2ccc(NC(=O)c3cccnc3)cc2)nc(C)n1`: the inhibition was 2.23% (inactive).
In the case of `CN(C)S(=O)(=O)c1ccc(N2CCCC2)c(C(=O)Nc2cccc(F)c2)c1`, the inhibition was -10.4% (inactive).
In the case of `Cc1cccnc1NC(=O)c1cccc(S(=O)(=O)N2CCN(c3ccc(F)cc3)CC2)c1`, the inhibition is -9.4% (inactive).
On to `CC(=O)c1c(C)[nH]c(C(=O)COC(=O)c2cccc(S(=O)(=O)N(C)c3ccccc3)c2)c1C`, for which the inhibition is 8.98% (inactive).
Take `Cc1ccc(S(=O)(=O)CC(=O)Nc2nnc(C)s2)cc1`: the inhibition is -7.78% (inactive).
For `Cc1cc(C)c2nc(SCCC#N)nc(C)c2c1`, the inhibition is 27.9% (inactive).
With `Cc1ccc2c(c1)N(CC(=O)NCC1CCCO1)C(=O)CO2` (stereo not given), the inhibition was 40.5% (inactive).
With `O=C(N/N=C/c1cc2c(cc1Br)OCO2)C1COc2ccccc2O1` (stereo not given), the inhibition was 77.9% (active).
For the compound `Cc1ccc(O)c(/C=N/NC(=O)COc2ccc3c(C)cc(=O)oc3c2)c1`, the inhibition is 4.79% (inactive).
Under `COc1ccc(C(=O)COC(=O)CNC(=O)c2cccs2)cc1Br` stands -12% (inactive).
Regarding `O=C(CSc1cccc[n+]1[O-])c1ccc(Cl)cc1`, the inhibition was 5.16% (inactive).
With `CCOc1ccc(NC(=O)CC2NCCNC2=O)cc1` (stereo not given) the figure was 13.1% (inactive); with `CNC(=O)C1CCN(S(=O)(=O)c2c(C)noc2/C=C/c2cccc(C)c2)CC1`, -9.45% (inactive).
For `Cc1ccc(Cl)cc1NC(=O)C1CCCN(c2cnccn2)C1` (stereo not given), the inhibition was -10.6% (inactive).
With `S=C(Nc1ccc(Br)cc1Cl)N1CCC2(CC1)OCCO2` the figure was 76.2% (active).
`CCN1C(=NCCc2cccnc2)N[C@@H](c2ccccc2)[C@H](C(=O)OC)[C@H]1C`: the inhibition is 12.2% (inactive) and -9.8% (inactive).
Take `CCC(=O)NC(=Nc1nc2ccccc2s1)NC(=O)CC`: the inhibition is 57.8% (active).
With `O=C1Nc2cc(C(=O)N3CCC(N4CCCCC4)CC3)ccc2S/C1=C\c1ccccc1` the figure was -12.8% (inactive).
As for `NC(=O)C1CC(=O)N(c2ccc(OCC(=O)NCc3ccccc3)cc2)C1` (stereo not given), the inhibition was -19.2% (inactive).
Regarding `N=c1c2c(-c3ccccc3)c(-c3ccccc3)n(Cc3ccccc3)c2ncn1CCCO`, the inhibition was -13.5% (inactive).
`Cc1cnc(NC(=O)CSc2nnc(-c3ccc(Cl)cc3Cl)n2N)s1`: the inhibition was 20.9% (active).
In the case of `O/N=C(\C[n+]1ccccc1)c1ccc(Br)cc1`, the inhibition was 13.2% (inactive).
For `O=C(O)c1ccccc1-c1ccccc1C(=O)Nc1nccs1`, the inhibition was 16.1% (inactive).
On to `COc1ccc(C2CC(c3cccs3)=NN2C(=O)CSc2nnc(N)s2)cc1OC` (stereo not given), for which the inhibition is -6.81% (inactive).
As for `CCN(CC)c1ccc2cc(C(N)=O)/c(=N\NC(=O)c3ccncc3)oc2c1`, the inhibition was 24.7% (inactive).
Take `Cc1nn(CC(=O)N2CCCCC2)c(=O)c2nn(-c3ccccc3)c(C)c12`: the inhibition is -2.2% (inactive).
With `COc1ccc(CCNC(=O)c2c(C)nn(-c3ccccc3)c2Cl)cc1` the figure was 15.3% (inactive); with `CC1COc2ccccc2N1C(=O)c1ccc(F)cc1` (stereo not given), -4.1% (inactive).
With `Cn1ncc(Br)c1C(=O)NCc1cccs1` the figure was 20.7% (inactive); with `CC(C)(C)C(=O)CSc1nc2ccccc2o1`, 113% (active); with `Oc1ccc2ccccc2c1N=Nc1nccs1`, 13.9% (inactive).
With `O=C(C1CCCO1)N1CCN(S(=O)(=O)c2ccc(Br)cc2)CC1` (stereo not given), the inhibition is -30% (inactive).
For the compound `Nc1[nH][nH]c(=O)c1N=Nc1ccc2c(c1)OCO2`, the inhibition is 74.5% (active).
With `CN(C(=O)COC(=O)c1nc(Cl)ccc1Cl)C1CCS(=O)(=O)C1` (stereo not given) the figure was -15.4% (inactive).
Regarding `N/C(=N\OC(=O)CCc1ccccc1)c1cccnc1`, the inhibition was 55.1% (active).
Turning to `O=C(Nc1ccon1)c1cccc(Cl)c1`, the inhibition was 5.52% (inactive).
With `Cn1c(=O)c2c(nc(Br)n2CCSc2nc3ccccc3o2)n(C)c1=O` the figure was -12.2% (inactive).
For `Cc1nn(CC(=O)Nc2nc3ccccc3s2)c(C)c1[N+](=O)[O-]`, the inhibition is 26.1% (inactive).
In the case of `O=C(Nc1cccnc1)c1noc2c1CCCCC2`, the inhibition is 29% (active).
With `CCc1ccc(N(C(=O)c2csnn2)C(C(=O)NC2CCCCC2)c2ccncc2)cc1` (stereo not given) the figure was 32.9% (inactive); with `COc1ccc(S(=O)(=O)NC(C)C(=O)NCc2ccncc2)cc1Cl` (stereo not given), -1.67% (inactive).
Regarding `CC(CC(=O)N1CCN(c2ccccc2)CC1)S(=O)(=O)c1ccc2c(c1)NC(=O)CS2` (stereo not given), the inhibition was 1.51% (inactive).
Regarding `Cc1c(C(=O)NC(=S)NCc2cccnc2)oc2ccccc12`, the inhibition was -22.1% (inactive).
For the compound `Cc1cccc(C(=O)OCC(=O)Nc2ccc(F)cc2)c1`, the inhibition was 27.4% (inactive).
Under `COc1ccc(NC(=O)NN2CCN(C)CC2)c(OC)c1` stands -17.8% (inactive); under `Cn1ccc(=Nc2ccc(NC(=O)c3ccc(N=c4ccn(C)c5ccc([N+](=O)[O-])cc45)cc3)cc2)cc1`, -0.904% (inactive); under `Cc1cc(O)c(C2(O)C(=O)Nc3ccccc32)cc1C` (stereo not given), -0.279% (inactive).
Take `O=C(/C=C/c1ccc(Cl)cc1)NCCCn1ccnc1`: the inhibition is 63.2% (inactive).
For the compound `COc1ccc(N(Cc2ccccc2)S(=O)(=O)c2cccc(C(=O)O)c2)cc1`, the inhibition was -12.2% (inactive).
Turning to `CCN1C(=O)/C(=C2/Sc3ccccc3N2CCCS(=O)(=O)O)SC1=S`, the inhibition is 13.4% (inactive) and -2.41% (inactive).
On to `CSc1ccc(CCNC(=O)CS(=O)(=O)Cc2nc(-c3ccccc3F)oc2C)cc1`, for which the inhibition is -3.45% (inactive).
With `COc1ccc(-n2nc(C(=O)NCC(=O)N3CCN(c4ccccc4OC)CC3)c3ccccc3c2=O)c(OC)c1` the figure was 73.3% (active); with `CN(C(=O)CSc1nnnn1-c1ccccc1)C1CCCCC1`, 31.7% (inactive); with `Cc1ccc(NC(=O)COc2ccc(/C=C3/NC(=O)NC3=O)cc2)cc1`, 8.39% (inactive).
Consider `COc1ccc(N2CCN(C(=S)Nc3ccc(S(N)(=O)=O)cc3)CC2)cc1`, for which the inhibition is -17.7% (inactive).
With `Cc1noc(NS(=O)(=O)c2ccc(NC(=O)c3oc4ccc(F)cc4c3C)cc2)c1C`, the inhibition was -2.45% (inactive).
With `Cc1nc(-c2ccc(Cl)cc2)sc1C1(C)CC(c2ccccc2F)=NO1` (stereo not given), the inhibition was 42% (active).
Turning to `Cc1ccc(Cc2nc(-c3cccc(C)c3)no2)cc1`, the inhibition was 48.1% (active).
As to `O=C(CSc1ccc(-c2ccccc2)nn1)NCC1CCCO1` (stereo not given), the inhibition was 20.8% (inactive).
With `COc1cccc(Nc2ncccc2C(=O)O)c1`, the inhibition was 96.7% (active).
Take `COc1cccc(-c2nnc(N(C)C(=O)c3ccno3)s2)c1`: the inhibition is 30.2% (inactive).
Take `Cc1nc(-c2ccc([N+](=O)[O-])cc2)c(-c2ccccc2)o1`: the inhibition was -2.19% (inactive).
On to `Brc1ccc(CSc2ccc(-c3ccco3)nn2)cc1`, for which the inhibition was 99.8% (active).
On to `Cc1ccc2[nH]c3c(=O)n(CC(=O)NCCc4ccc(Cl)cc4)ncc3c2c1`, for which the inhibition is 21.6% (inactive).
Under `CCC1C/C(=C/c2cccs2)C(=O)/C(=C/c2cccs2)C1` (stereo not given) stands -3.18% (inactive); under `Cc1ccc(CSCC2Nc3ccc(C(=O)N4CCN(c5ccc(F)cc5)CC4)cc3NC2=O)cc1` (stereo not given), 13.1% (inactive); under `COc1ccc(C2c3[nH]c4ccccc4c3C[C@H]3C(=O)N(CC(C)C)CC(=O)N23)c(OC)c1` (stereo not given in full), -6.17% (inactive).
Regarding `CN1c2ccc([N+](=O)[O-])cc2C(C)(C)C12C=Cc1cc(C(=O)O)ccc1O2` (stereo not given), the inhibition was 6.92% (inactive).
With `O=C(Nc1ccccc1F)c1ccccc1-c1ccccc1` the figure was 7.36% (inactive).
In the case of `Cc1c(OC(C)C(=O)N[C@@H](Cc2ccccc2)C(=O)O)ccc2c3c(c(=O)oc12)CCCC3` (stereo not given in full), the inhibition is -5.08% (inactive).
Turning to `Cc1cc(C)c2c(Cn3ccnc3)cc(=O)oc2c1`, the inhibition was -6.18% (inactive).
As for `COc1ccccc1CNC(=O)c1ccc(CS(=O)(=O)c2ccccc2)o1`, the inhibition is 2.09% (inactive).
On to `COCCCNC(=S)NNC(=O)C(O)(c1ccccc1)c1ccccc1`, for which the inhibition is -12.4% (inactive).
As for `COc1ccc(C(=O)NC(=S)N2CCCCC2c2cccnc2)cc1OC` (stereo not given), the inhibition was -4.75% (inactive).
Consider `CCCCc1nc2ccccc2c(=O)n1NC(=O)c1c(O)c2cccc3c2n(c1=O)CC3`, for which the inhibition is 28.4% (inactive).
With `CCOc1ccccc1NC(=O)Cn1nnc(C(=O)NCc2cccs2)c1N`, the inhibition is -4% (inactive).
Consider `CN=C1S/C(=C\c2c(OC)cc(OC)cc2OC)C(=O)N1C`, for which the inhibition was -8.5% (inactive).
For `CC(N=Cc1nc(-c2ccccc2)oc1O)c1ccccc1` (stereo not given), the inhibition was 54.4% (active).
Under `Cc1cccc(C(=O)N2CCCN(C(=O)c3cccc(C)c3)CC2)c1` stands 19.1% (inactive); under `COc1ccccc1-c1cnn2c(N3CCOCC3)cc(C)nc12`, 87.6% (active); under `COc1ccc(NC(=O)C(C)N2c3cccc4cccc(c34)S2(=O)=O)c(OC)c1` (stereo not given), -11.7% (inactive).
As to `C=CCn1c(CNS(=O)(=O)c2ccc(Br)cc2)nnc1SC`, the inhibition is -6.56% (inactive).
Under `Clc1ccc(C[n+]2cc(-c3ccccc3)n3c2CCC3)cc1` stands 12.3% (inactive); under `O=C(Nc1ccc2c(c1)OCO2)C1CC(c2c(F)cccc2Cl)=NO1` (stereo not given), 72.1% (active); under `Cc1ccc(CNC(=O)C2(C(F)(F)F)C/C(=C\CCO)CCCO2)o1` (stereo not given), -7.08% (inactive).

For the origin of these results see PubChem BioAssay AID2315 (National Center for Advancing Translational Sciences (NCATS), 2010).
